In PubChem BioAssay (EPA / NIEHS):
Results filed as inconclusive are left out. Calls of active or inactive are those of the source. How the source made its calls: active means hit-call score of the fitted dose curve at least 0.9, where 1 is the maximum; inconclusive means response in the unintended direction; inactive means score below 0.9.

read-out: HMG-CoA synthase (HMGCS2), HMGCS2 (gene 3158); assay: CLD_HMGCS2_6hr: CellzDirect (CLD) Gene Expression Assay for HMG-CoA synthase (HMGCS2) at 6 hours (AID 2283682);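 further: actives raise HMGCS2 transcript above the 0.2% DMSO vehicle baseline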
Outline: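 HMGCS2 transcript induction read by quantitative nuclease protection with chemiluminescence, 6 h after dosing of primary human hepatocytes. Baseline was 0.2% DMSO vehicle; phase-contrast morphology gave a yes/no cytotoxicity annotation.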

| Compound | outcome | AC50 |
| --- | --- | --- |
| O=c1n(Cl)c(=O)n(Cl)c(=O)n1Cl | inactive |  |
| CS(=O)(=O)c1cc(C(F)(F)F)ccc1C(=O)c1cnoc1C1CC1 |  | 3.97 µM (active) |
| CCOc1cc(C(C)(C)C)ccc1C1COC(c2c(F)cccc2F)=N1 (centres undefined) | inactive |  |
| C=CCOC(=O)C(C)(C)OC(=O)c1cc(-n2c(=O)cc(C(F)(F)F)n(C)c2=O)ccc1Cl | inactive |  |
| Nc1c(Cl)c(Cl)nc(C(=O)O)c1Cl | inactive |  |
| CC(C)N1C(=O)c2ccccc2NS1(=O)=O |  | 0.00735 µM (active) |
| Clc1cccc(C(Cl)(Cl)Cl)n1 | inactive |  |
| CCNC(=O)NC(=O)C(C#N)=NOC | inactive |  |
| Cc1ccc(N=CN(C)C=Nc2ccc(C)cc2C)c(C)c1 | inactive |  |
| Cc1cnc(C2=NC(C)(C(C)C)C(=O)N2)c(C(=O)O)c1 (centres undefined) | inactive |  |
| CSC(=O)c1c(C(F)F)nc(C(F)(F)F)c(C(=O)SC)c1CC(C)C | inactive |  |
| C=C(C)CN(CC)c1c([N+](=O)[O-])cc(C(F)(F)F)cc1[N+](=O)[O-] | inactive |  |
| Cn1c(-c2ccccc2)cc(-c2ccccc2)[n+]1C | inactive |  |
| CCNP(=S)(OC)O/C(C)=C/C(=O)OC(C)C (centres undefined) | inactive |  |
| COc1ccc(-c2ccccc2)cc1NNC(=O)OC(C)C | inactive |  |
| CC1(C)CON(Cc2ccccc2Cl)C1=O | inactive |  |

read-out: xenobiotic metabolism (CYP1A2), CYP1A2 (gene 1544); assay: CLD_CYP1A2_24hr: CellzDirect (CLD) Gene Expression Assay for xenobiotic metabolism (CYP1A2) at 24 hours (AID 2283683)
Outline: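 CYP1A2 mRNA induction measured by quantitative nuclease protection (chemiluminescent) in human primary hepatocytes 24 h after multi-concentration chemical dosing with daily fresh solutions. DMSO (0.2%) baseline; positive-direction fitting; morphology-based cytotoxicity noted.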

| Compound | AC50 | outcome |
| --- | --- | --- |
| O=c1n(Cl)c(=O)n(Cl)c(=O)n1Cl | 3.33 µM (active) |  |
| CS(=O)(=O)c1cc(C(F)(F)F)ccc1C(=O)c1cnoc1C1CC1 |  | inactive |
| COP(=O)(OC)O/C(C)=C/C(=O)N(C)C |  | inactive |
| CC(C)Oc1cccc(NC(=O)c2ccccc2C(F)(F)F)c1 | 20 µM (active) |  |
| CO/N=C(/C1=NOCCO1)c1ccccc1Oc1ncnc(Oc2ccccc2Cl)c1F |  | inactive |
| CCOc1cc(C(C)(C)C)ccc1C1COC(c2c(F)cccc2F)=N1 (centres undefined) | 15.7 µM (active) |  |
| O=C1C2CC=CCC2C(=O)N1SC(Cl)(Cl)Cl (centres undefined) |  | inactive |
| Nc1c(Cl)c(Cl)nc(C(=O)O)c1Cl | 20 µM (active) |  |
| CC(C)N1C(=O)c2ccccc2NS1(=O)=O |  | inactive |
| Clc1cccc(C(Cl)(Cl)Cl)n1 |  | inactive |
| Clc1nc(Cl)nc(Nc2ccccc2Cl)n1 |  | inactive |
| CCCCOCN(C(=O)CCl)c1c(CC)cccc1CC |  | inactive |
| CCNC(=O)NC(=O)C(C#N)=NOC |  | inactive |
| COP(=S)(OC)SCn1nnc2ccccc2c1=O | 2.27 µM (active) |  |
| Cc1ccc(N=CN(C)C=Nc2ccc(C)cc2C)c(C)c1 |  | inactive |
| O=C(O)c1c(Cl)ccc2cc(Cl)cnc12 |  | inactive |
| Cc1cnc(C2=NC(C)(C(C)C)C(=O)N2)c(C(=O)O)c1 (centres undefined) |  | inactive |

| Compound | AC50 | outcome |
| --- | --- | --- |
| CC(C)(C)C(=O)C(Oc1ccc(Cl)cc1)n1cncn1 (centres undefined) | 9.31 µM (active) |  |
| O=P(O)(O)CCCl |  | inactive |
| CN=C=S |  | inactive |
| CSC(=O)c1c(C(F)F)nc(C(F)(F)F)c(C(=O)SC)c1CC(C)C | 5.33 µM (active) |  |
| CCOc1nc(C(Cl)(Cl)Cl)ns1 |  | inactive |
| CS(=O)(=O)c1ccc(C(=O)C2C(=O)CCCC2=O)c([N+](=O)[O-])c1 |  | inactive |
| C=C(C)CN(CC)c1c([N+](=O)[O-])cc(C(F)(F)F)cc1[N+](=O)[O-] |  | inactive |
| Cn1c(-c2ccccc2)cc(-c2ccccc2)[n+]1C | 0.141 µM (active) |  |
| COC(=O)N(C(=O)N1CO[C@@]2(C(=O)OC)Cc3cc(Cl)ccc3C2=N1)c1ccc(OC(F)(F)F)cc1 | 1.28 µM (active) |  |
| CCNP(=S)(OC)O/C(C)=C/C(=O)OC(C)C (centres undefined) | 4.58 µM (active) |  |
| COP(=S)(OC)Oc1ccc([N+](=O)[O-])c(C)c1 | 1.38 µM (active) |  |
| N#CN=C1SCCN1Cc1ccc(Cl)nc1 |  | inactive |
| COc1ccc(-c2ccccc2)cc1NNC(=O)OC(C)C | 0.255 µM (active) |  |
| CC(C)NC(=O)N1CC(=O)N(c2cc(Cl)cc(Cl)c2)C1=O | 15.7 µM (active) |  |
| OC(c1ccc(Cl)cc1)(c1ccc(Cl)cc1)C(Cl)(Cl)Cl |  | inactive |
| CC1(C)CON(Cc2ccccc2Cl)C1=O |  | inactive |
